Assay [1] can be described thus: qHTS assay to identify small molecule antagonists of the thyroid receptor (TR) signaling pathway (AID 743065). Further: series mostly up to about 70 µM; nearly all actives have a fitted effect of over 55% in size. The procedure, abridged: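 Antagonism measured as loss of luciferase signal in GH3 cells stably carrying a TRE-luciferase reporter, co-treated with compound and T3 (1 nM final) for 23.5 h at 37 C. Viability was read in the same well by CellTiter-Fluor.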
On the technique in general: qHTS replaces the single test concentration by a dilution series.

For assay [2], the system named is thyroid hormone receptor (rat, GH3 cells). The assay can be described thus: qHTS assay to identify small molecule agonists of the thyroid receptor (TR) signaling pathway (AID 743066; calls by dose curve).
The target in assay [3] is Estrogen receptor (Homo sapiens) (UniProt P03372). The assay can be described thus: qHTS assay to identify small molecule antagonists of the estrogen receptor alpha (ER-alpha) signaling pathway (AID 743069; active means well fitted curve in the direction sought with a large enough effect in the signal ratio in the repeat runs, not every such curve was filed as active; the % refers to the signal ratio). A digest of the protocol:
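ER-alpha-UAS-bla GripTite HEK293 line; 2% charcoal-stripped FBS overnight; plated, 4 hr 37C/5% CO2; cpd in DMSO + 17beta-estradiol, 18 hr 37C; LiveBLAzer B/G FRET substrate 2 hr RT; fluorescence intensity.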

Assay [4] in a line: qHTS assay to identify small molecule antagonists of the estrogen receptor alpha (ER-alpha) signaling pathway - cell viability counter screen (AID 743074; calls by dose curve;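 further: HEK293 cells carrying ER-alpha-UAS-bla reporter stimulated with 17beta-estradiol; nearly all actives have a fitted effect of over 45% in size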).
Assay [5] addresses Estrogen receptor (Homo sapiens) (UniProt P03372). Kind of assay: qHTS assay to identify small molecule agonists of the estrogen receptor alpha (ER-alpha) signaling pathway (AID 743075; calls by dose curve;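 further: HEK293 GripTite cells with ER-alpha and UAS-driven beta-lactamase reporter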).
For assay [6] the target is unchanged. Kind of assay: qHTS assay to identify small molecule agonists of the estrogen receptor alpha (ER-alpha) signaling pathway using the BG1 cell line (AID 743079). Further: nearly all actives have a fitted effect of over 20% in size. Further: potency means the concentration at half of the fitted maximal effect.
Assay [7] can be described thus: qHTS assay to identify small molecule antagonists of the estrogen receptor alpha (ER-alpha) signaling pathway using the BG1 cell line (AID 743080; calls by dose curve; further: series mostly up to about 70 µM; nearly all actives have a fitted effect of over 25% in size). A digest of the protocol: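 Antagonist mode: compounds in DMSO were pinned onto BG1-Luc-4E2 cells alongside 17beta-estradiol agonist, incubated 21.5 h, and ERE-driven luciferase measured with ONE-Glo. Cytotoxicity was multiplexed using CellTiter-Fluor fluorescence.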

Assay [8] can be described thus: qHTS assay to identify small molecule antagonists of the estrogen receptor alpha (ER-alpha) signaling pathway using the BG1 cell line - cell viability counter screen (AID 743081).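 Further: compound given together with 17beta-estradiol as the ER stimulus; series mostly up to about 70 µM; nearly all actives have a fitted effect of over 45% in size.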
The target of assay [9] is Aromatase (Homo sapiens) (UniProt P11511). The assay can be described thus: qHTS assay to identify aromatase inhibitors (AID 743083). Further: series mostly up to about 70 µM; nearly all actives have a fitted effect of over 55% in size.
The nature of assay [10]: qHTS assay to identify aromatase inhibitors - cell viability counter screen (AID 743084).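 Further: cells stimulated with testosterone during compound exposure; nearly all actives have a fitted effect of over 55% in size.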
Assay [11] deals with Aryl hydrocarbon receptor (Homo sapiens) (UniProt P35869). Kind of assay: qHTS assay to identify small molecule that activate the aryl hydrocarbon receptor (AhR) signaling pathway (AID 743085).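 Further: HG2L7.5c1 human HepG2 liver cells with stably integrated DRE-driven firefly reporter; series mostly up to about 70 µM; nearly all actives have a fitted effect of over 15% in size.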 A digest of the protocol:
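AhR agonist activity is inferred from enhanced light output of a DRE-controlled firefly luciferase reporter in HepG2 cells, measured with ONE-Glo following 24 h treatment at 37C.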

A short description of assay [12]: qHTS assay to identify small molecule that activate the aryl hydrocarbon receptor (AhR) signaling pathway - cell viability counter screen (AID 743086). Further: series mostly up to about 70 µM; nearly all actives have a fitted effect of over 45% in size. A digest of the protocol: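 Cytotoxicity counter screen: CellTiter-Fluor signal (30 min, 37 C) in 4000 HepG2 cells/well carrying the DRE-luciferase reporter, following 24 h compound exposure at 37 C.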
For assay [13], the target named is Peroxisome proliferator-activated receptor gamma (Homo sapiens) (UniProt P37231). The assay can be described thus: qHTS assay to identify small molecule agonists of the peroxisome proliferator-activated receptor gamma (PPARg) signaling pathway (AID 743094; active means well fitted activation curve with a large enough effect in the signal ratio in the repeat runs, not every such curve was filed as active; the % refers to the signal ratio). A digest of the protocol:
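Compounds dissolved in DMSO were added to PPARg UAS-bla HEK293H cells for 17 h at 37C, and reporter expression was quantified by fluorescence intensity after 1 h with LiveBLAzer B/G FRET substrate.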

Assay [14] has the same target. The assay can be described thus: qHTS assay to identify small molecule antagonists of the peroxisome proliferator-activated receptor gamma (PPARg) signaling pathway (AID 743191; calls by dose curve; further: series mostly up to about 63 µM; nearly all actives have a fitted effect of over 30% in size). The procedure, abridged: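 Beta-lactamase reporter under UAS control in HEK293H PPARg-bla cells; compound treatment 17 h at 37C. Read-out: fluorescence intensity after 1 h room-temperature incubation with LiveBLAzer B/G FRET substrate.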

Assay [15] is described as follows: qHTS assay to identify small molecule antagonists of the peroxisome proliferator-activated receptor gamma (PPARg) signaling pathway - cell viability counter screen (AID 743194). Further: nearly all actives have a fitted effect of over 55% in size. A digest of the protocol:
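Viability was measured as CellTiter-Glo luminescence in GeneBLAzer PPARg UAS-bla HEK293H cells. These cells had been exposed 17 h at 37 C to compounds together with rosiglitazone at 50 nM final, with the beta-lactamase readout taken in the same wells.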

Assay [16] can be described thus: qHTS assay for small molecule agonists of the antioxidant response element (ARE) signaling pathway (AID 743202; active means well fitted activation curve with a large enough effect in the signal ratio in the repeat runs, not every such curve was filed as active; the % refers to the signal ratio). A digest of the protocol: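 Quantitative high-throughput format in HepG2 cells bearing an integrated ARE-beta-lactamase reporter. Compound exposure lasted 16 h at 37 C, and fluorescence was read 2 h after adding LiveBLAzer B/G substrate at room temperature.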

Assay [17] is described as follows: qHTS assay for small molecule agonists of the antioxidant response element (ARE) signaling pathway - cell viability counter screen (AID 743203; calls by dose curve; further: nearly all actives have a fitted effect of over 55% in size). The procedure, abridged:
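Following 16 hrs of compound treatment at 37C, HepG2 cells with an ARE-controlled beta-lactamase gene were lysed with CellTiter-Glo. Luminescence was read after 30 min at room temperature.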

Assay [18] is described as follows: qHTS assay for small molecule activators of the heat shock response signaling pathway - cell viability counter screen (AID 743209). Further: nearly all actives have a fitted effect of over 50% in size. The procedure, abridged: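 Readout: CellTiter-Glo luminescence, 30 min at room temperature. System: HSE-bla HeLa cells, 1500/well, plated overnight. Treatment: compounds in DMSO, 5 h at 37 C.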
Assay [19] can be described thus: qHTS assay for small molecule activators of the heat shock response signaling pathway (AID 743210; active means well fitted activation curve with a large enough effect in the signal ratio in the repeat runs, with a control signal flat, not every such curve was filed as active; the % refers to the signal ratio;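 further: HeLa cells with beta-lactamase reporter driven by heat shock elements; series mostly up to about 63 µM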). A digest of the protocol: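 HeLa HSE-bla cells, overnight plating; cpd in DMSO 5 h, 37 C; LiveBLAzer B/G FRET substrate 2.5 h RT; fluorescence intensity read.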
Assay [20] can be described thus: qHTS assay to identify small molecule agonists of the peroxisome proliferator-activated receptor delta (PPARd) signaling pathway - cell viability counter screen (AID 743211). Further: nearly all actives have a fitted effect of over 55% in size. A digest of the protocol:
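qHTS cell viability: PPARd-bla HEK293H; 17 h cpd, 37C; CellTiter-Glo, luminescence at 30 min RT.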

Inconclusive results are not listed. The source made the active and inactive calls. Unless noted, the call rests on the fitted dose curve; in most records, active means well fitted curve in the direction sought with a large enough effect in the repeat runs; inconclusive means weak or mixed curves; inactive means no such curve, though single readings can be large; an effect the other way counts as inactive or inconclusive.

Estrogen receptor (Homo sapiens), sequence (P03372 whole entry, looked up): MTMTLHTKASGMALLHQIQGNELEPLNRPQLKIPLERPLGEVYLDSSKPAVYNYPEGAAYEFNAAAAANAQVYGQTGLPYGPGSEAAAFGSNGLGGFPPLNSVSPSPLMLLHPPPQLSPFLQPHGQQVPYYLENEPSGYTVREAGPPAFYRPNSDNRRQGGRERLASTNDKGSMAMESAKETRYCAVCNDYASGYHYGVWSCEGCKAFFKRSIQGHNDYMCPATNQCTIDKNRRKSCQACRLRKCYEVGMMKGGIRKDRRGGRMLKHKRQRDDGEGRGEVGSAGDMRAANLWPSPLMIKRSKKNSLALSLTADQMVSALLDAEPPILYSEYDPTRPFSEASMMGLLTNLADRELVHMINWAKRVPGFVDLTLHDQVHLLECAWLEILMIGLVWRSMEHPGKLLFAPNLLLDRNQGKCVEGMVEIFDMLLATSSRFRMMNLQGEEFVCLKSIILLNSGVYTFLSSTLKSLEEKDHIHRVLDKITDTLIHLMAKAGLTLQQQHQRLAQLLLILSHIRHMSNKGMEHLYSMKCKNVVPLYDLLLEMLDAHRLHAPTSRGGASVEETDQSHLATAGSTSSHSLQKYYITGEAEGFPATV
Aromatase (Homo sapiens), sequence (P11511 whole entry, looked up): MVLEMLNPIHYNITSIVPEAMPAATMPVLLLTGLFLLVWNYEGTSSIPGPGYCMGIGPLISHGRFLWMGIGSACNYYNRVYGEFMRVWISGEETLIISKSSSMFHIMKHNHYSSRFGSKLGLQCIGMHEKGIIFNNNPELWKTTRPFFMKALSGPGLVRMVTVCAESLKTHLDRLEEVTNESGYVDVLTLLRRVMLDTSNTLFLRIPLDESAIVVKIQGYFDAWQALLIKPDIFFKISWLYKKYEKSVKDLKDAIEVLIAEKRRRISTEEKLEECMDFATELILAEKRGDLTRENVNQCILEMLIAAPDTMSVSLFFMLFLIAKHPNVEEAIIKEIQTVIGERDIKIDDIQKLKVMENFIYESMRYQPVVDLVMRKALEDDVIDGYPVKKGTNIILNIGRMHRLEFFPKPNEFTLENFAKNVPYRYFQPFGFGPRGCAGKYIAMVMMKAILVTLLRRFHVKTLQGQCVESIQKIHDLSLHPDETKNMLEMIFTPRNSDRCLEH
Aryl hydrocarbon receptor (Homo sapiens), sequence (P35869 whole entry, looked up): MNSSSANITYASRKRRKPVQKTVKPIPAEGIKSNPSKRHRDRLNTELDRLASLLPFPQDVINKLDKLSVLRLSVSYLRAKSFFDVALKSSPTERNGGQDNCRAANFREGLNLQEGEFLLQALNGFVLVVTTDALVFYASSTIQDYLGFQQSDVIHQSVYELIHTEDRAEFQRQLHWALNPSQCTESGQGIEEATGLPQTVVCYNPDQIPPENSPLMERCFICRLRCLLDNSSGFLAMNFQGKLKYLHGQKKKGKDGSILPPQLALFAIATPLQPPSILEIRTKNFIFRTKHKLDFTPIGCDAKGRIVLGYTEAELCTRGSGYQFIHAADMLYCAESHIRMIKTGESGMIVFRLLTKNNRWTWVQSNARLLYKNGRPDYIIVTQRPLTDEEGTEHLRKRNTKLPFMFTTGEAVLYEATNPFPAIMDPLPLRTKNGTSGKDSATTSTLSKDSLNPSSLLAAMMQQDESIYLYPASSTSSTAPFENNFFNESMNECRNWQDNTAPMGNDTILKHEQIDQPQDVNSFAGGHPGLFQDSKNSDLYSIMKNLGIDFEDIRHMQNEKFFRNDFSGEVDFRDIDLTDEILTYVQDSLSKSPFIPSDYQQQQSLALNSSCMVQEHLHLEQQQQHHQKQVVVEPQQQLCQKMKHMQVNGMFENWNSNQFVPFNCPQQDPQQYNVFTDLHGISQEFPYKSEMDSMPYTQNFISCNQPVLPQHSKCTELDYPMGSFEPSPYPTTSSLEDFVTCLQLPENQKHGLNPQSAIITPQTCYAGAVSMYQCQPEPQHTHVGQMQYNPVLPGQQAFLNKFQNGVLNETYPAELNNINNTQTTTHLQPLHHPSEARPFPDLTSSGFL
Peroxisome proliferator-activated receptor gamma (Homo sapiens), sequence (P37231 whole entry, looked up): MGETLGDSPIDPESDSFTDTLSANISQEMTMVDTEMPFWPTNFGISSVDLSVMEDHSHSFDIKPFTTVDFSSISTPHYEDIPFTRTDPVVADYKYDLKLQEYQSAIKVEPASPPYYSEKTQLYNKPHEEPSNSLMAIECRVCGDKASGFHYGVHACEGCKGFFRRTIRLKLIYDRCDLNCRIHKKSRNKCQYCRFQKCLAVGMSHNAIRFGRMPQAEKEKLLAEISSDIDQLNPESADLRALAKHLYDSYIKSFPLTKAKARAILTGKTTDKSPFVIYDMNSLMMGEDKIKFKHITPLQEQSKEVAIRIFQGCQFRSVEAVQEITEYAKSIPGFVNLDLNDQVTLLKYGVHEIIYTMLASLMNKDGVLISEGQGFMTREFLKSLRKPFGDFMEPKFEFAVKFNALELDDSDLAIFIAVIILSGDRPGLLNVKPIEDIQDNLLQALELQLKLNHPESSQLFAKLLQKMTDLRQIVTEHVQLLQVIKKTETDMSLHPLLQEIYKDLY

For the compound `CN(C)CCN(C)CCN(C)C`, the Potency result in [1], in assay [3], in [4], in assay [5], in assay [6] and in [7] was “inactive” each time. Also, the Potency result in assay [10], in [11], in assay [12], in [13], in assay [14] and in assay [16] was “inactive” throughout. Further, the compound was classed as inactive in assay [2], in assay [8], in [9], in assay [15], in [17] and in assay [18]. Besides, the result in assay [19] and in assay [20] was inactive.

Turning to `OCCCCCO`, the Potency entry in [1], in assay [3], in assay [4], in assay [5], in assay [7] and in assay [10] was “inactive” each time. The Potency result in assay [11], in assay [12], in [13], in assay [14] and in assay [16] was “inactive” throughout. The compound was classed as inactive in assay [2], in assay [8], in assay [9], in assay [17], in [18] and in assay [19]. In assay [6], the Potency is 40.3 µM (active).

As to `O=C(O)CC(C(=O)O)S(=O)(=O)O` (centres undefined), the Potency entry in [1], in assay [3], in assay [4], in assay [5], in assay [6] and in assay [7] was “inactive” in each case. The Potency entry in [10], in assay [11], in [12], in [13], in assay [14] and in assay [16] was “inactive” each time. Further, the result in assay [2], in assay [8], in assay [9], in assay [15], in [17] and in [20] was inactive.

For `CC1=CC(=O)[C@H]2C[C@@H]1C2(C)C`, the Potency result in assay [1], in assay [3], in [4], in [5], in [6] and in assay [7] was “inactive” each time. The Potency result in [10], in [11], in assay [12], in assay [14] and in assay [16] was “inactive” throughout. For the same compound, the compound was called inactive in assay [2], in assay [8], in assay [9], in assay [15], in [17] and in assay [18]. The compound was classed as inactive in assay [19] and in assay [20].

Consider `COc1ccc2cc1Oc1cc3c(cc1OC)CC[N+](C)(C)[C@H]3Cc1ccc(cc1)Oc1c(OC)c(OC)cc3c1[C@@H](C2)[N+](C)(C)CC3`, for which the Potency entry in [1], in assay [3], in assay [4], in assay [5], in [6] and in assay [7] was “inactive” in each case. In addition, the Potency entry in assay [10], in assay [11], in assay [12], in [13] and in assay [14] was “inactive” in each case. Besides, the call in assay [2], in assay [8], in assay [9], in [17], in assay [18] and in assay [19] was inactive. Also, in assay [20], the call was inactive.

On to `CO[Si](C)(OC)c1ccccc1`, for which the Potency entry in assay [1], in assay [3], in assay [4], in assay [5], in assay [6] and in [7] was “inactive” each time. For the same compound, the Potency result in assay [10], in assay [11], in [12], in assay [13], in assay [14] and in assay [16] was “inactive” in each case. Also, the result in assay [2], in assay [8], in assay [9], in assay [15], in assay [17] and in assay [18] was inactive. Also, the outcome in assay [19] and in assay [20] was inactive.

As to `O=S(=O)(O)c1cccc(S(=O)(=O)O)c1`, the Potency entry in [1], in assay [3], in [4], in [5], in assay [6] and in [7] was “inactive” in each case. Also, the Potency entry in [10], in assay [11], in assay [12], in [13] and in [14] was “inactive” in each case. For the same compound, the compound was classed as inactive in assay [2], in [8], in assay [9], in assay [15], in assay [17] and in assay [18]. Also, the call in assay [20] was inactive.

For `C=C[Si](OC(C)=O)(OC(C)=O)OC(C)=O`, the Potency entry in assay [1], in assay [3], in [4], in assay [5], in assay [6] and in assay [7] was “inactive” in each case. Further, the Potency entry in assay [10], in [11], in assay [12], in [13], in [14] and in assay [16] was “inactive” in each case. Moreover, the outcome in assay [2], in assay [8], in assay [9], in assay [15], in [18] and in assay [20] was inactive.

The record behind these values is PubChem BioAssay (Tox21).
